Assay results published in PubChem BioAssay.
The source made the active and inactive calls.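 Rule for the calls, unless noted: active = fluorescence slope after compound addition differing from the mean of all screened samples at 99.7% confidence, in either direction; inactive = the rest.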

Legend:
[1] = inhibitors of TNFa-induced NFkB p65 translocation, primary screen, imaging, HUVEC, MLSMR starter and 10KST1 sets (AID 438;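 active = inhibition above 20% together with a positive visual image hit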;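 note: compound added about 3h40 before a 20 min TNFalpha stimulation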;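 for inhibition: signal is the nuclear over cytoplasmic p65 intensity ratio per well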); details: HUVEC TNFa-induced p65 nuclear translocation; cell count: measured here: nuclei count (cytotoxicity indicator), at 2.08 µM; inhibition: at 2 µM, stronger effect = higher value, 0% TNFa-plus-vehicle, 100% no-TNFa wells
[2] = reduction of polyQ htt aggregates in cells – imaging, exon1htt(103Q)mCFP cells, high-content imaging, primary screen (AID 483;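 active = visual image review flags a hit and inhibition of aggregation exceeds 20%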;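 note: compound exposure lasted 3 days before fixation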;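 for nuclei count: percent of the per-plate median nuclei count of sample wells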); details: exon1htt(103Q)mCFP cell line, aggregate imaging, at 2 µM; inhibition of aggregation: stronger effect = higher value; nuclei count: measured here: cell count, toxicity
[3] = endothelial E-selectin expression blockers – imaging, HUVEC, immunofluorescence, MLSMR starter and 10KST1 sets, primary screen (AID 487;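 active = visually confirmed hit in the image check and inhibition above 20%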;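 for inhibition: signal is fraction of cell area covered by stained E-selectin grains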;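 for nuclei count: 100% = median nuclei count of all wells on the same plate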); details: HUVEC TNFalpha-induced E-selectin immunofluorescence imaging, at 2 µM; inhibition: stronger effect = higher value; nuclei count: measured here: cell number, toxicity
[4] = molecular target: Voltage-gated potassium channel subunit beta-2 (Rattus norvegicus) (UniProt P62483); assay: inhibitors of rat Kvbeta2 reductase activity – biochemical, NADPH fluorescence, primary screen (AID 622;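 active = fluorescence slope higher than the sample average by over 3 SD, cut at about -0.22 in these data, passing the limit was not always enough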;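 note: slope of raw intensity against log time taken from 70 to 1610 s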); details: recombinant KvBeta, 4-cyanobenzaldehyde reduction, at 10 µM, stronger effect = higher value
Voltage-gated potassium channel subunit beta-2 (Rattus norvegicus), sequence (P62483 whole entry, looked up): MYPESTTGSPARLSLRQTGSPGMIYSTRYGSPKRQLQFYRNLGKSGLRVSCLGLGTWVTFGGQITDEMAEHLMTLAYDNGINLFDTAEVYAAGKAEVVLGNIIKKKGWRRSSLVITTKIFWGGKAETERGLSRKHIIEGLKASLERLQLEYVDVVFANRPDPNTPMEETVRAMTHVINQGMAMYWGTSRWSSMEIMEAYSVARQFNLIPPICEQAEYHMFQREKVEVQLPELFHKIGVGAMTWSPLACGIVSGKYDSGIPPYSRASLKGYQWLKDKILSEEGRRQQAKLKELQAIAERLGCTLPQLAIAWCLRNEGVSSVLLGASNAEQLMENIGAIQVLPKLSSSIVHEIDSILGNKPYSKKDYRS

[5] = molecular target: Voltage-gated potassium channel subunit beta-2 (Rattus norvegicus) (UniProt P62483); assay: enhancers of rat Kvbeta2 NADPH turnover – biochemical, NADPH fluorescence, primary screen (AID 623;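 active = NADPH fluorescence slope more negative than the mean of all samples by about 3 SD, 99.7% confidence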;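 note: fluorescence intensity change per second fitted from 20 to 320 s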); details: Recombinant KvBeta, NADPH fluorescence decrease slope, 10 min; at 10 µM; stronger effect = lower value
[6] = molecular target: Alpha-2C adrenergic receptor (Homo sapiens) (UniProt P18825); assay: compounds altering alpha2C-coupled GIRK flux – cell-based, HEK293 alpha2C/GIRK1/2, thallium flux, primary screen (AID 624); details: thallium flux BTC fluorescence, at 10 µM, actives lie on both sides;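 note: slope of fluorescence ratio to pre-addition baseline per second over 15 to 24 s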
Alpha-2C adrenergic receptor (Homo sapiens), sequence (P18825 whole entry, looked up): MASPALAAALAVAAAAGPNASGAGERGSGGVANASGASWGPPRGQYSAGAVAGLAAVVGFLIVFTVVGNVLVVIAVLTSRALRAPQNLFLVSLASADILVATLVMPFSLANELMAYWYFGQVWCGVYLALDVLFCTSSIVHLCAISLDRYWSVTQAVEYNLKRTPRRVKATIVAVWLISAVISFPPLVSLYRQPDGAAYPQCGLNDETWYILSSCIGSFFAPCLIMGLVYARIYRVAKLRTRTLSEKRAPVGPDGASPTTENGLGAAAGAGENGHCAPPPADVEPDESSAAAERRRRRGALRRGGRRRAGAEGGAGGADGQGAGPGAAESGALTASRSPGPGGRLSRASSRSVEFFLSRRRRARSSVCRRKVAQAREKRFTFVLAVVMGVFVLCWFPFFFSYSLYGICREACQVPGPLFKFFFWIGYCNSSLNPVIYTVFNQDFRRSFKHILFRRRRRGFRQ

[7] = blockers of RIG-like receptor reporter activation – cell-based, Sendai virus stimulus, luciferase, 10K MLSCN set, TLR/RLR signaling modifier project, primary screen (AID 602276;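 active = inhibition at or above 50% at 10 µM; inactive = inhibition below 50%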;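 note: firefly luciferase from ISG56 promoter only with Renilla not read in this screen; 0% = Sendai virus plus DMSO and 100% = medium plus DMSO without virus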); details: HEK293 RL24 IRF3 luciferase reporter, at 10 µM, stronger effect = higher value
[8] = TLR3 IRF3 reporter activation blockers – cell-based, poly I:C stimulus, luciferase, 10K MLSCN set, primary screen (AID 602277;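 active = inhibition of the reporter signal at or above 50%; inactive = inhibition below 50%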); details: HEK293-TLR3 RL24 IRF3 luciferase reporter, at 10 µM, stronger effect = higher value

Compound | cell count [1] | inhibition [1] | inhibition of aggregation [2] | nuclei count [2] [%] | inhibition [3] | nuclei count [3] [%] | fluorescence slope [4] | NADPH fluorescence slope [5] | slope [6] | inhibition [7] | inhibition [8]
CC(C)=CCCC(C)N(C=O)C(C)CCC=C(C)C (stereo not drawn) | 470 | 8.1% (inactive) | 4.3% (inactive) | 98.2 | -144% (inactive) | 126 | -0.598 (inactive) | -1.6e-06 (inactive) | 0.00568 (inactive) | 10.3% (inactive) | -8.14% (inactive)
COc1ccc2[nH]c(=O)c(CN(Cc3cccs3)S(=O)(=O)c3cccc4nsnc34)cc2c1 | 510 | -4.2% (inactive) | -15.3% (inactive) | 110 | -68.8% (inactive) | 110 | -0.523 (inactive) | -0.000153 (inactive) | 0.00524 (inactive) | 8.33% (inactive) | 71.5% (active)
c1ccc(N2CCN(Cc3ccnc4ccccc34)CC2)cc1 | 424 | 5.4% (inactive) | 10.4% (inactive) | 83.9 | 43.4% (inactive) | 102 | -0.477 (inactive) | -3.9e-05 (inactive) | 0.0043 (inactive) | -12.4% (inactive) | -22.2% (inactive)
Cc1ccc(OCCN2CCN(C(=O)CCC(=O)Nc3nnc(C)s3)CC2)cc1 | 349 | -4.3% (inactive) | -14.8% (inactive) | 100 | -18.9% (inactive) | 100 | -0.318 (inactive) | -6.3e-05 (inactive) | 0.00527 (inactive) | 9.9% (inactive) | 19.2% (inactive)
O=C(O)c1ccc2c(c1)C(=O)N(c1ccc(Cl)cn1)C2=O | 675 | -4.5% (inactive) | 14.8% (inactive) | 84.8 | -72% (inactive) | 131 | -0.55 (inactive) | -2.8e-05 (inactive) | 0.00724 (inactive) | 10.9% (inactive) | 29.8% (inactive)
COc1cccc(C2CC(=O)Nc3cc4c(cc32)OCCO4)c1OC(C)C (stereo not drawn) | 556 | 1.9% (inactive) | 7.2% (inactive) | 119 | -18.7% (inactive) | 104 | -0.497 (inactive) | -6e-05 (inactive) | 0.00619 (inactive) | 9.49% (inactive) | 17.8% (inactive)
Cc1cc(C)nc(NC(=O)c2cnc3sccn3c2=O)n1 | 650 | -14% (inactive) | 18.2% (inactive) | 84.7 | -14.9% (inactive) | 110 | -0.528 (inactive) | -3.1e-05 (inactive) | 0.00661 (inactive) | 17.6% (inactive) | 47.4% (inactive)
COc1cccc2sc(NC(=O)c3ccc(S(=O)(=O)N4CCOCC4)cc3)nc12 | 357 | 0.5% (inactive) | 8.5% (inactive) | 74.7 | -21% (inactive) | 104 | -0.289 (inactive) | -2.5e-05 (inactive) | 0.00479 (inactive) | 10.2% (inactive) | 9.3% (inactive)
CCC(C(=O)OCC(=O)Nc1c(C)n(C)n(-c2ccccc2)c1=O)c1ccccc1 (stereo not drawn) | 640 | 6.8% (inactive) | 5.9% (inactive) | 89.5 | -53% (inactive) | 122 | -0.539 (inactive) | 5.3e-06 (inactive) | 0.00674 (inactive) | 7.71% (inactive) | 15.4% (inactive)
Nn1c(SCC(=O)Nc2ccc(Oc3ccccc3)cc2)nnc1C1CC1 | 331 | -12.3% (inactive) | 17.5% (inactive) | 91.2 | -57.3% (inactive) | 132 | -0.378 (inactive) | 1.7e-05 (inactive) | 0.00645 (inactive) | -8.58% (inactive) | -16% (inactive)
CC(C)Cn1c(CN2CCCCC2C)nc2c1c(=O)n(C)c(=O)n2C (stereo not drawn) | 693 | -10% (inactive) | 12.5% (inactive) | 93 | -25% (inactive) | 116 | -0.537 (inactive) | -1.5e-05 (inactive) | 0.00589 (inactive) | 2.69% (inactive) | 21.9% (inactive)
S=c1[nH]nc(-c2ccccc2)n1C1C=CCCC1 (stereo not drawn) | 240 | 0.4% (inactive) | 14.7% (inactive) | 94 | -329% (inactive) | 146 | -0.465 (inactive) | -1.5e-05 (inactive) | 0.00318 (inactive) | 4.48% (inactive) | 35.6% (inactive)
C=CCN1C(=O)C2(C(C#N)=C(N)Oc3n[nH]c(CCC)c32)c2ccccc21 (stereo not drawn) | 389 | 3.2% (inactive) | -32.8% (inactive) | 95.3 | -37.6% (inactive) | 114 | -0.625 (inactive) | -3.8e-05 (inactive) | 0.00735 (inactive) | 11.3% (inactive) | 16.8% (inactive)
COc1ccc(OC)c(S(=O)(=O)N2CCC(C(=O)NCC3CCCO3)CC2)c1 (stereo not drawn) | 268 | 1.3% (inactive) | 10.7% (inactive) | 100 | -34.4% (inactive) | 115 | -0.352 (inactive) | 2.2e-05 (inactive) | 0.00611 (inactive) | 14.9% (inactive) | 20.2% (inactive)
COCCN(Cc1cc2cccc(C)c2[nH]c1=O)C(=O)c1ccccc1 | 298 | -22.3% (inactive) | 3.6% (inactive) | 91.8 | -23.9% (inactive) | 124 | -0.372 (inactive) | -5.9e-05 (inactive) | 0.00564 (inactive) | 7.15% (inactive) | 16.3% (inactive)
OC(COc1ccccc1)CN1C2=NCCCN2c2ccccc21 (stereo not drawn) | 295 | 1.6% (inactive) | -3.1% (inactive) | 81.2 | 5.3% (inactive) | 79.2 | -0.608 (inactive) | -4.2e-06 (inactive) | 0.00402 (inactive) | 20% (inactive) | 30.6% (inactive)
CCOC(=O)C1CCCN(C(=O)c2cn(C)c(=O)c3cc(OC)c(OC)cc23)C1 (stereo not drawn) | 746 | -16.1% (inactive) | -3.6% (inactive) | 110 | 0.3% (inactive) | 110 | -0.468 (inactive) | -1e-06 (inactive) | 0.00726 (inactive) | 6.66% (inactive) | 15.1% (inactive)
O=C(Cc1cccs1)Nc1nnc(CCc2ccccc2)s1 | 382 | 1.5% (inactive) | 15.6% (inactive) | 110 | -152% (inactive) | 117 | -0.437 (inactive) | -5.5e-05 (inactive) | 0.00318 (inactive) | 9.85% (inactive) | 31.2% (inactive)
O=S(=O)(Nc1ccc(Cc2ccncc2)cc1)N1CCCC1 | 848 | -3.6% (inactive) | -0.2% (inactive) | 111 | -102% (inactive) | 130 | -0.52 (inactive) | 1.2e-05 (inactive) | 0.00557 (inactive) | 1.91% (inactive) | 2.2% (inactive)
CCn1c(SCC(=O)c2ccc(C)cc2)nnc1-c1ccoc1C | 446 | -11.7% (inactive) | 3.7% (inactive) | 77.4 | -138% (inactive) | 119 | -0.329 (inactive) | -6.6e-05 (inactive) | 0.00433 (inactive) | -8.3% (inactive) | -36.4% (inactive)
Cc1ccc(NC(=O)CSc2nnc(CNC(=O)c3c(F)cccc3Cl)o2)cc1 | 645 | -10% (inactive) | -19.6% (inactive) | 108 | -49% (inactive) | 118 | -0.346 (inactive) | -7.5e-06 (inactive) | 0.00601 (inactive) | 1.9% (inactive) | 10.9% (inactive)
O=c1cc(CSc2ccccn2)c2ccccc2[nH]1 | 446 | 1.4% (inactive) | 9.1% (inactive) | 74.9 | -59.6% (inactive) | 128 | -0.578 (inactive) | -3e-05 (inactive) | 0.00572 (inactive) | 10.1% (inactive) | 18.8% (inactive)
C=CCNC(=O)c1cccc(Br)c1 | 399 | 6.3% (inactive) | -3.3% (inactive) | 101 | -24.7% (inactive) | 115 | -0.448 (inactive) | 1.8e-05 (inactive) | 0.00497 (inactive) | -5.88% (inactive) | 7.57% (inactive)
CC1(C)CC(=O)c2sc(NS(C)(=O)=O)nc2C1 | 638 | -10.5% (inactive) | -16.8% (inactive) | 104 | -56.1% (inactive) | 106 | -0.533 (inactive) | -4.4e-05 (inactive) | 0.00519 (inactive) | 18.2% (inactive) | 27.8% (inactive)
Cc1cccc(N2C(=O)CC(N3CCN(c4cccc(C(F)(F)F)c4)CC3)C2=O)c1 (stereo not drawn) | 593 | -7.2% (inactive) | 3.8% (inactive) | 126 | -13.6% (inactive) | 119 | -0.386 (inactive) | 8.5e-06 (inactive) | 0.00436 (inactive) | 10.3% (inactive) | 36.4% (inactive)
CCOC(=O)c1cc2sccc2n1Cc1ccccc1 | 417 | 7.3% (inactive) | -5.2% (inactive) | 101 | -147% (inactive) | 99.7 | -0.598 (inactive) | -9.9e-06 (inactive) | 0.00361 (inactive) | -10.3% (inactive) | -7.29% (inactive)
COC(=O)c1ccc(NC(=O)Cn2nnc3ccccc32)cc1 | 445 | -10.2% (inactive) | 8.3% (inactive) | 134 | -8.2% (inactive) | 134 | -0.377 (inactive) | -5.8e-05 (inactive) | 0.0057 (inactive) | -21.8% (inactive) | -69.7% (inactive)
O=C(c1ccc(-c2ccccc2)cc1)N1CCC(C(=O)N2CCCC2)CC1 | 237 | -4.7% (inactive) | 0.5% (inactive) | 91.7 | -17.6% (inactive) | 101 | -0.388 (inactive) | -5.3e-05 (inactive) | 0.00472 (inactive) | 16% (inactive) | 8.25% (inactive)
